Screening results deposited in PubChem by several laboratories.
TROY signal inh: inhibitors of TROY-driven NF-kB signaling, primary screen, Q293 LMP1-TROYcd cells, NF-kB luciferase, uHTS. Q293 LMP1-TROYcd NF-kB luciferase reporter, 4 h. 0.98% of 360,000 active. inhibition, % at 10 µM;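 active = compounds whose plate-normalised and pattern-corrected inhibition of the luciferase reporter signal at the single screening dose is 50% or more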
HSP90 refold inh: HSP90 inhibitors, primary screen, cell lysate, luminescence; 0.91% of 290,000 active; Heat shock protein HSP 90 (rabbit reticulocyte lysate; luciferase refolding); AID 1789, 2009; inhibition, % at 5.6 µM; Rabbit reticulocyte lysate, luciferase refolding luminescence, 3 h;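 active = inhibition above the screen-wide mean plus 3 SD, computed separately per campaign, cut at about 16% in these data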;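 also: inhibitors lower the luminescence because luciferase stays unfolded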
LGR2 inh: inhibitors of bursicon-induced LGR2 CRE-luciferase signal, primary screen, cell-based, HEK293, CRE-luciferase reporter, bursicon stimulation | Drosophila bursicon receptor LGR2 (rickets) | bursicon-stimulated, 4 h | inhibition, % at 9.99 µM | 0.35% of 380,000 active | AID 720647, 2013;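 active = drop in luminescence signal, shown as inhibition above about 50% in the replicate tests, limit read from the data, passing the limit was not always enough; inconclusive = probably only some replicates passing the limit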;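 also: agonist challenge used bursicon conditioned medium at about half maximal strength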
TWEAK Fn14 block: inhibitors of TWEAK-Fn14 signaling, primary screen, luciferase reporter cells, uHTS. TWEAK-stimulated Fn14 reporter cells, luciferase luminescence, 8 h. 2% of 360,000 active. AID 1159606, 2016. inhibition, % at 10 µM; in the data active = inhibition above about 50%
Large screens that a line does not name were inactive. Sampled rows, rich in hits. Any-hit rate of the full collection: about 2.2%.

COc1cccc(C(=O)Nc2ccccc2)c1	none (no result: LGR2 inh)
Cc1ccc(-c2cc(C(=O)Nc3ccc(S(=O)(=O)Nc4cc(C)on4)cc3)c3ccccc3n2)c(C)c1	none (no result: LGR2 inh)
CC1N(C)c2cc(NC(=O)c3ccco3)ccc2C1(C)C (stereo not drawn)	TROY signal inh 53.4
C[C@H]1CCCCO[C@@H](CN(C)S(=O)(=O)c2cccs2)[C@@H](C)CN([C@@H](C)CO)C(=O)c2cc(NC(=O)C3CCCCC3)ccc2O1	none (no result: TROY signal inh, HSP90 refold inh, TWEAK Fn14 block)
CC(C)CCC[C@@H](C)[C@H]1CC[C@H]2[C@@H]3C(=O)C=C4C[C@@H](O)CC[C@]4(C)[C@H]3CC[C@]12C	none (no result: HSP90 refold inh, LGR2 inh)
COc1ccc(Cn2c(C3CCCCC3)nc3c(c(=O)c4ccccc4n3C)c2=O)cc1	none (no result: TROY signal inh, LGR2 inh, TWEAK Fn14 block)
Cc1ccc(NS(=O)(=O)c2ccc(Cl)c(C(=O)Nc3ccccc3-c3nc4ccccc4[nH]3)c2)cc1C	TWEAK Fn14 block 91.4
COc1ccc(NC(=O)Nc2ccc3c(c2)C(=O)N([C@@H](C)CO)C[C@@H](C)[C@H](CN(C)S(=O)(=O)c2cn(C)cn2)OCCCC[C@@H](C)O3)cc1	none (no result: TROY signal inh, HSP90 refold inh, TWEAK Fn14 block)
Cc1c(/C=N/n2cnnc2)c2ccccc2n1CCOc1ccc(Cl)cc1	TROY signal inh 54 (no result: LGR2 inh)
CO[C@@H](CN(C)C(=O)c1ccc2c(c1)OCO2)[C@@H](C)CN([C@H](C)CO)S(=O)(=O)c1ccc(F)cc1	none (no result: TROY signal inh, HSP90 refold inh, TWEAK Fn14 block)
Brc1ccc(C2=Nn3c(nnc3-c3n[nH]c4c3CCC4)SC2)cc1	TWEAK Fn14 block 60 (no result: LGR2 inh)
CO[C@@H]1CN(C)C(=O)c2cc(NC(C)=O)ccc2OC[C@@H](C)N(C(=O)CC2CC2)C[C@@H]1C	none (no result: TROY signal inh, HSP90 refold inh, TWEAK Fn14 block)
C[C@@H]1CCCCO[C@H](CN(C)C(=O)Nc2ccc(F)cc2)[C@H](C)CN([C@@H](C)CO)C(=O)c2cc(NC(=O)Nc3ccc4c(c3)OCO4)ccc2O1	none (no result: TROY signal inh, HSP90 refold inh, TWEAK Fn14 block)
COc1ccc(C#Cc2cnc3c(c2)C(=O)N([C@@H](C)CO)C[C@@H](C)[C@@H](CN(C)C(=O)CN(C)C)O3)cc1	none (no result: TROY signal inh, HSP90 refold inh, TWEAK Fn14 block)
COc1ccc(C(=O)n2cnc3ccccc32)cc1Br	none (no result: HSP90 refold inh)
Cc1csc(NC(=O)c2ccc(C)c([N+](=O)[O-])c2)n1	TWEAK Fn14 block 68
CC(=O)N1CC2(C1)[C@H](c1ccc(-c3ccc(C#N)cc3)cc1)[C@@H](CO)N2C(C)=O	none (no result: TROY signal inh, HSP90 refold inh, TWEAK Fn14 block)
CC(C)n1cnc2cc(NCc3ccccn3)ccc21	TROY signal inh 52 (no result: LGR2 inh)
O=C(Nc1nc(-c2ccco2)c(-c2ccco2)s1)C1CC(=O)N(c2ccc3c(c2)OCCO3)C1 (stereo not drawn)	TWEAK Fn14 block 81 (no result: LGR2 inh)
Cc1ccc(/C=N/NC(=O)c2cc3c(ccc4ccccc43)o2)o1	TROY signal inh 73
COc1cc(/C=C2\COC/C(=C\c3cc(OC)c(OC)c(OC)c3)C2=O)cc(OC)c1OC	TROY signal inh 78, TWEAK Fn14 block 102 (no result: LGR2 inh)
O=c1cc(-c2ccc3c(c2)OCO3)oc2ccccc12	none
Cc1cc(S(=O)(=O)N2CCOCC2)ccc1OCC(=O)Nc1ccc(F)cc1	none
CCOc1ccc(N2CC(C(=O)Nc3ccc4c(c3)OCCO4)CC2=O)cc1 (stereo not drawn)	TROY signal inh 61, TWEAK Fn14 block 78
Cc1ccccc1NC(=O)c1cnc2ccccn2c1=O	TWEAK Fn14 block 83 (no result: LGR2 inh)
COc1ccc(-c2csc(NC3OC(=O)c4c3ccc(OC)c4OC)n2)cc1OC (stereo not drawn)	TWEAK Fn14 block 66.9 (no result: LGR2 inh)
COc1ccc(CN(C)C[C@@H]2OCCCC[C@@H](C)Oc3ccc(NS(=O)(=O)c4cccs4)cc3C(=O)N([C@H](C)CO)C[C@H]2C)cc1	none (no result: TROY signal inh, HSP90 refold inh, TWEAK Fn14 block)
COc1cc(/C=N/Nc2ccccn2)ccc1O	TROY signal inh 88, TWEAK Fn14 block 63
S=C(NCCC(c1ccccc1)c1ccccc1)Nc1cccc(Cl)c1	TROY signal inh 62 (no result: LGR2 inh)
Cc1cc(=O)n2[nH]c(C)c(-c3ccccc3)c2n1	none (no result: LGR2 inh)
Cc1cc(C)c(NC(=O)c2cc(S(=O)(=O)N3CCOCC3)ccc2F)c(C)c1	none
C[C@@H]1CN([C@H](C)CO)C(=O)Cc2cc(NC(=O)CCN3CCOCC3)ccc2O[C@@H]1CN(C)C(=O)Nc1cccc2ccccc12	none (no result: TROY signal inh, HSP90 refold inh, TWEAK Fn14 block)
CCCN1CCC(=NNC(=O)c2ccc(Br)o2)CC1	none
COCCN1CCn2c(nc3cc([N+](=O)[O-])ccc32)C1	TROY signal inh 88.7, TWEAK Fn14 block 93.6
CC(C)(C)[S@@](=O)N1Cc2cc(C(=O)NCCc3ccncc3)nc(-c3cccc(-c4ccncc4)c3)c2[C@H]1CCO	none (no result: TROY signal inh, HSP90 refold inh, TWEAK Fn14 block)
CCOC(=O)Cc1cc(OC)c(OC)cc1Cc1cc(OC)c(OC)cc1CC(=O)OCC	TWEAK Fn14 block 80 (no result: LGR2 inh)
CCCC(=O)N1C[C@@H]2[C@H](c3ccccc31)[C@H](CO)N2C(=O)Nc1ccccc1	none (no result: TROY signal inh, HSP90 refold inh, TWEAK Fn14 block)
COc1ccc(OCc2cccc(C(=O)O)c2)cc1	TWEAK Fn14 block 53 (no result: HSP90 refold inh, LGR2 inh)
O=C(O)CSc1ncnc2c1oc1ccccc12	none (no result: TROY signal inh, LGR2 inh)
Cc1c(C(=O)NCc2ccc3c(c2)OCO3)oc2ccc(S(=O)(=O)N3CCC(C)CC3)cc12	TWEAK Fn14 block 59 (no result: LGR2 inh)
COc1ccc(S(=O)(=O)Nc2ccc3c(c2)C(=O)N([C@H](C)CO)C[C@@H](C)[C@H](CN(C)CC2CC2)O3)cc1	none (no result: TROY signal inh, HSP90 refold inh, TWEAK Fn14 block)
C(=Cc1c[nH]c2ccccc12)c1ccc2ccccc2n1	LGR2 inh 88.6, TWEAK Fn14 block 73.3 (no result: HSP90 refold inh)
CSc1ccc(C(=O)N2CCc3ccc(NC(=O)c4ccccn4)cc3C2)cc1	none
Clc1ccc(C2=Nn3c(nnc3-c3n[nH]c4c3CCC4)SC2)cc1	TWEAK Fn14 block 55 (no result: LGR2 inh)
COC(=O)c1ccc(/C=C(\C#N)C(=O)NC(C)c2ccccc2)cc1 (stereo not drawn)	TWEAK Fn14 block 57
COc1ccc(-c2nnc(Sc3nc4ccccc4o3)c3ccccc23)cc1	TWEAK Fn14 block 74
Cc1ccccc1OCC(=O)NNC(=O)C1CCN(c2ncnc3sc(C)c(C)c23)CC1	TROY signal inh 53.0 (no result: HSP90 refold inh)
NC(=O)c1c(-c2ccc(Cl)cc2Cl)csc1NC(=O)Cc1ccccc1	TWEAK Fn14 block 76
O=Cc1nccc2ccccc12	none (no result: HSP90 refold inh)
Cc1ccc(-n2c(C)cc(C(=O)COc3cccnc3[N+](=O)[O-])c2C)cc1	TWEAK Fn14 block 62.7
COc1ccc(C2c3[nH]c4ccccc4c3C[C@H]3C(=O)N(c4ccccc4C(=O)N4CCC(C(=O)O)CC4)C(=O)N23)cc1 (stereo partly drawn)	none
Cc1ccc(/C=C2\SC(=S)N(CCCC(=O)Nc3ccccc3C(=O)O)C2=O)cc1	TROY signal inh 83, TWEAK Fn14 block 84
O=C(NC1CCCC1)N[C@@H]1CC[C@H](CC(=O)N2CCOCC2)O[C@@H]1CO	none (no result: TROY signal inh, HSP90 refold inh, TWEAK Fn14 block)
CCCCOC(=O)c1[nH]c2c(c1C)C(=O)CC(c1cc(OC)c(OC)c(OC)c1)C2 (stereo not drawn)	TWEAK Fn14 block 73
CCc1ccc(NCc2nc3ccccc3c(=O)[nH]2)cc1	TROY signal inh 67 (no result: LGR2 inh)
COc1cccc(/C=C/c2ccc3cccc(O)c3n2)c1	TROY signal inh 50, TWEAK Fn14 block 84
Cc1ccnc(N/C=C(/NC(=O)c2ccccc2)C(=O)N/N=C\c2ccc(F)cc2)n1	TROY signal inh 80, TWEAK Fn14 block 101 (no result: LGR2 inh)
COc1ccc(/C=N/Nc2ncnc3sc(C)c(C)c23)cc1	none
COc1ccc(C(=O)NCCn2cc(SCC(=O)N3CCOCC3)c3ccccc32)cc1	TROY signal inh 67, HSP90 refold inh 47
COC(=O)c1cc(=O)n(-c2ccc(F)cc2)c(=Nc2ccc(F)cc2)s1	LGR2 inh inconclusive, TWEAK Fn14 block 50
COc1ccccc1-c1ccc(OCCCN2CCC(C(O)(c3ccccc3)c3ccccc3)CC2)cc1	LGR2 inh 62 (no result: TROY signal inh, HSP90 refold inh, TWEAK Fn14 block)
